Screening data (PubChem BioAssay)
G9a inh: blocks human histone lysine methyltransferase G9a; Potency, µM (series often up to 102 µM), inactives show at the highest dose activity, negative = inhibition, actives largely listed as inhibitors; Q96KQ7; 8.8% of 350,000 active; G9a H3K9 monomethylation, AlphaScreen, 2 h; AID 504332; also: % is scaled to controls: 0 for no effect and ±100 for the full control effect; nearly all actives have a fitted effect of over 75% in size
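Step 1: enzyme (final 20 nM) with compound, 15 min RT. Step 2: substrate peptide 500 nM and SAM 20 uM, 2 h RT. Step 3: anti-H3K9me1 antibody and AlphaScreen beads, 10 min, then plate read.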
VDR inhibitor: blocks the human vitamin D receptor. P11473. VDR-SRC2-3 peptide fluorescence polarization, 2 h. AID 504847. 0.93% of 400,000 active. Potency, µM, inactives show max response, negative = inhibition, usual class: inhibitors; also: % is scaled to controls: 0 for no effect and ±100 for the full control effect
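VDR–SRC2-3 interaction, FP format. Cmpds 23 nl via pintool, brief spin, 2 h ambient incubation.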
ALOX12 inh: inhibitors of human 12S-lipoxygenase ALOX12. purified 12hLO, xylenol orange hydroperoxide absorbance. Potency, µM (series often up to 108 µM), for the others: at the top dose activity change, negative = inhibition, hits mostly inhibitors. 1.1% of 580,000 active; also: % is scaled to controls: 0 for no effect and ±100 for the full control effect
Target sequence (P18054 whole entry, looked up): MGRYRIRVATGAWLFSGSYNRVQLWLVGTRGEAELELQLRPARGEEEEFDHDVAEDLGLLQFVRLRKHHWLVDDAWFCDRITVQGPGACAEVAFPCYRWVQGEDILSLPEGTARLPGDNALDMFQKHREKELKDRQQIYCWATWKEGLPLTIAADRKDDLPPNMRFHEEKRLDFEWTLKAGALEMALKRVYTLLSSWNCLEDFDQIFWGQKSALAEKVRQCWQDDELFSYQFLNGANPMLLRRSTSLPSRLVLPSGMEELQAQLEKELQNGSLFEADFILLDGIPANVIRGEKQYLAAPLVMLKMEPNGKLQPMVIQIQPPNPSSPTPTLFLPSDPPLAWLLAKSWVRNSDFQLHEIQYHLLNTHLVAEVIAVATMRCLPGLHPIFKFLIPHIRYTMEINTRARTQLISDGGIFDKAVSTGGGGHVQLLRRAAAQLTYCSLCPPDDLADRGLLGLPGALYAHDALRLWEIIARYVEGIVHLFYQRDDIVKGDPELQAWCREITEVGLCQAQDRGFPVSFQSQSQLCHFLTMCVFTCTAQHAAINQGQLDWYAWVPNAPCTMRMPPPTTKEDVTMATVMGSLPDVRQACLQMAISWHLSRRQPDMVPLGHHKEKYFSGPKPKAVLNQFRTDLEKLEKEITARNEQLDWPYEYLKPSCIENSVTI
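Purified human 12hLO at 150 nM in 25 mM Hepes, 0.01% Triton X-100, pH 7.0, preincubated 15 min at room temperature with compound. Reaction started with 40 uM arachidonic acid, 30 min at room temperature. Hydroperoxide measured by Fe-xylenol orange, 573/405 nm absorbance ratio.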
Sfp inh: inhibitors of Bacillus subtilis Sfp phosphopantetheinyl transferase | Q9F4F7 | Biochemical Sfp PPTase activity, qHTS | Potency, µM, for the others: largest response in the series, negative = inhibition, usual class: inhibitors | 3.5% of 310,000 active;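 also: the enzyme is Sfp with the accession as filed and its product quenches rhodamine fluorescence; 0% = enzyme reaction without inhibitor and -100% = no enzyme wells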
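Reaction rates are the 30-min fluorescence difference (ex 525, em 598 nm) in wells containing 15 nM Sfp, 5 uM rhodamine-CoA and 12.5 uM BHQ-2-YbbR at pH 7.6 with 10 mM MgCl2.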
Glioma ERSR ind: induces the endoplasmic reticulum stress response in human glioma cells. U87-MG GRP78 promoter luciferase reporter, 16 h. Potency, µM, without a hit: at the top dose activation, most hits filed as activators. 0.02% of 420,000 active; also: series mostly up to about 76 µM; % of control where 0% means no effect; nearly all actives have a fitted effect of over 35% in size
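Stably transfected U87-MG glioma cells carrying a GRP78-based luciferase sensor; 16 h compound incubation. Luminescence end-point read 10 min after Bright-Glo addition at room temperature.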
The depositor's hits bear a star; ? = inconclusive; . = not tested or not shown; [ ] = remark or other dose. The entries come from a sample that favours hits as a whole. Calls follow the shape of the dose curve; as a rule, active = well fitted curve in the direction sought with a large enough effect; inconclusive = small, poorly fitted or top-dose-only effect, or another doubt; inactive = no such curve, though single readings can be large; an effect the other way counts as inactive or inconclusive. Potency is read from the fitted curve at half-maximal effect.

SMILES	G9a inh	VDR inhibitor	ALOX12 inh	Sfp inh	Glioma ERSR ind
CN(C)/C=N/c1sc2c(c1C(N)=O)CCCC2	-9.9%	-12.6%	2.5%	6.7%	-1.9%
Cc1ccc(N(CC(O)COCc2ccco2)S(=O)(=O)c2ccc(C)cc2)cc1 (stereo not drawn)	?	?	35.5µM*	?	-1.5%
CCOC(=O)CN1C(=O)S/C(=C\c2ccc(-c3ccc(C(=O)O)c(Cl)c3)o2)C1=O	50.1µM*	?	?	50.1µM*	9.5%
CN(C)CCCN(C(=O)COc1ccc(Cl)cc1)c1nc2cc3c(cc2s1)OCCO3	50.1µM*	-1.6%	?	.	-5.0%
Cc1ccc(OCC(=O)Nc2ccc3oc(-c4ccccc4)nc3c2)cc1C	.	.	18.3%	.	.
Cc1csc(NC(=O)CSc2nnc(Cc3cccn3C)n2CCc2ccccc2)n1	44.7µM*	-26.8%	384.7%	-22.6%	0.4%
CN(C)C(=O)c1ccc(-c2nc(N(C)Cc3ccco3)c3ccccc3n2)cc1	.	?	-19.7%	-8.7%	-0.6%
CCn1c(C)nc2cc(C(=O)NNC(=S)Nc3ccccc3)ccc21	44.7µM*	7.4%	-1.2%	19.2%	-1.9%
O=C(O)c1ccc(N2C(=O)/C(=C/C=C/c3ccccc3)SC2=S)cc1	44.7µM*	-10.2%	-29.5%	6.3%	-4.5%
O=C(Nc1ccc([C@@H](O)[C@H]2COCC(=O)N2Cc2ccc(F)cc2)cc1)c1ccc2c(c1)OCO2	.	.	9.7%	.	.
COC(=O)c1ccc([C@H]2Nc3ccc(S(=O)(=O)Nc4ccc(F)cc4)cc3[C@H]3C=CC[C@H]32)cc1	5.62µM*	-5.0%	5.0%	.	-2.6%
Nc1nc(N)c(N)c(=O)[nH]1	.	.	.	.	-4.3%
Cc1nc(N2CCN(C)CC2)c2sc(=S)n(C)c2n1	-3.3%	-16.8%	.	5.3%	0.5%
Cc1ccccc1NC(=S)NC(=O)c1cncc(Br)c1	-12.5%[59 µM]	-27.6%	?	3.2%	-4.2%
Cn1cccc1C(=O)NCC1COc2ccccc2O1 (stereo not drawn)	50.1µM*	-3.1%	?	.	4.2%
CSc1cccc(NC(=O)/C=C/c2cccc(F)c2)c1	.	.	-15.8%	.	.
O=C(COC(=O)c1cn(-c2ccccc2)nc1-c1ccccc1)Nc1ncc(Cl)cc1Cl	-1.1%[12.7 µM]	21.0%	25.1µM*	-17.1%	-1.7%
Cc1ccc(S(=O)(=O)N2CCN(C(=O)CNc3cccc(Cl)c3Cl)CC2)cc1	.	.	18.6%	.	.
Cc1cccc(C2C3=C(Nc4[nH]n(-c5ccccc5)c(=O)c42)c2ccccc2C3=O)c1 (stereo not drawn)	20µM*	-10.5%	35.5µM*	-16.4%	-0.8%
Cc1ccsc1[C@@H]1CCN(Cc2ccc(C#CC(C)(C)O)cc2)C[C@H]1O	.	.	44.7µM*	.	.
O=C(c1ccco1)N1CCN(CCCCOc2ccc(F)cc2)CC1	?	-10.1%	31.6µM*	0.3%	-1.5%
CN(C)/C=C1/C=C(c2ccccc2)OC1=O	35.5µM*	?	?	39.8µM*	12.1%
CCCn1nnnc1NC(=O)c1cc(Br)ccc1OC	25.1µM*	-20.8%	-2.2%	5.8%	-5.1%
O=C(O)[C@H]1c2ccccc2C(=O)N(Cc2ccc(F)cc2)[C@H]1c1ccc(Cl)cc1	.	.	0.9%	.	.
Cc1ccc2c(c1)CCCN2C(=O)c1cc2cc(C)ccc2nc1C	.	.	2.8%	.	.
SMILES	G9a inh	VDR inhibitor	ALOX12 inh	Sfp inh	Glioma ERSR ind
CCC(C)(C)n1nnnc1C(c1ccc(OC)c(OC)c1)N1CCN(c2ccccc2)CC1 (stereo not drawn)	-3.7%[12.7 µM]	16.3%	0.0%	-18.7%	-4.6%
O=C(NC1CCCC1)c1cc(S(=O)(=O)N2CCOCC2)c(Cl)cc1Cl	-7.8%[59 µM]	-6.9%	0.7%	-1.8%	-3.6%
CCOc1ccc(/C=C2\SC(=S)N(CCC(=O)Nc3cccc(C(=O)O)c3)C2=O)cc1	79.4µM*	-16.7%	?	-6.4%	-11.1%
CC1(C)C2CCC(C2)C1(C)NC(=O)CNCc1cccs1 (stereo not drawn)	11.2µM*	-10.8%	-26.5%	89.1µM*	2.4%
Oc1ccc(N=Cc2cccc(OCc3ccccc3)c2)cc1	.	.	66.9%	.	.
CCOc1cc(C2CC(=O)NC3=C2C(=O)C(C(=O)OC)C(C)C3)cc(Br)c1O (stereo not drawn)	44.7µM*	13.3%	0.0%	50.1µM*	2.7%
COCCOC(=O)C(C#N)c1nc2ccccc2nc1N1CCN(c2ccccc2OC)CC1 (stereo not drawn)	.	.	-6.8%	.	.
CCOC(=O)CNC(=O)c1ccc(C)cc1	2.1%[12.7 µM]	?	0.0%	-3.9%	4.5%
CN(C(=O)CSc1nnc(NCc2ccccc2)s1)C1CCS(=O)(=O)C1 (stereo not drawn)	50.1µM*	-13.1%	0.9%	3.7%	-5.2%
COc1ccc2cc(C3CC(c4ccco4)=NN3S(C)(=O)=O)c(Cl)nc2c1 (stereo not drawn)	.	-16.9%	35.5µM*	50.1µM*	-1.3%
Cc1oc2cc(OC(C)C(=O)Nc3ccc(N4CCOCC4)cc3)ccc2c(=O)c1-c1ccccc1 (stereo not drawn)	.	.	1.7%	.	.
CC(C)(C)c1ccc2c(c1)OCCOCCOc1cc(C(C)(C)C)ccc1OCCOCCO2	.	.	-20.4%	.	.
CN1CCN(c2ccc(NC(=O)CSc3nnnn3-c3ccccc3F)cc2)CC1	79.4µM*	3.9%	-3.2%	0.0%	0.1%
Cc1ccc2oc(-c3ccc(NC(=O)c4cc([N+](=O)[O-])ccc4N4CCOCC4)cc3)nc2c1	.	.	-11.5%	.	.
COc1ccccc1CNCC(=O)Nc1cc(S(=O)(=O)N2CCCCC2)ccc1C	.	-4.1%	3.8%	.	0.0%
Cc1ccc(NC2c3ncccc3C(=O)N2Cc2ccc(F)cc2)cc1 (stereo not drawn)	?	-7.0%	-18.5%	10.1%	0.2%
COc1ccc(NC2CCCN(C(=O)c3cccc(N(C)C)c3)C2)cc1 (stereo not drawn)	4.0%[12.7 µM]	-17.4%	12.6%	8.8%	-2.2%
COc1ccc(-c2nnc(SCC(=O)Nc3cc(C)on3)n2N)cc1OC	50.1µM*	-0.4%	11.6%	7.1%	-5.2%
O=C(O)CSc1nnc(NC(=O)c2ccc3c(c2)OCO3)s1	-24.7%	-12.3%	?	15.4%	-12.8%
CCc1cccc(CC)c1NC(=O)COC(=O)c1cc(=O)c2ccccc2o1	.	.	-0.7%	.	.
C#Cc1cccc(NS(=O)(=O)c2cccs2)c1	.	.	85.6%	.	.
O=C(NCCCCNC(=O)c1ccccn1)c1ccccn1	3.55µM*	6.9%	1.0%	79.4µM*	-2.0%
O=C(COC(=O)c1cnc2ccccc2n1)NC1CCCCC1	.	.	-14.2%	.	.
O=C(COc1ccc(Cl)cc1Cl)NNC(=S)NCc1ccco1	.	5.6%	44.7µM*	9.0%	3.9%
N#Cc1cccc(NC(=O)NCCNc2ncccc2C(F)(F)F)c1	.	.	0.0%	.	.
SMILES	G9a inh	VDR inhibitor	ALOX12 inh	Sfp inh	Glioma ERSR ind
Cc1ccc(I)c(C(=O)NC(C)(C)C)c1	.	.	1.7%	.	.
CCOc1cnc(-c2c(-c3c(Cl)cccc3Cl)noc2C)o1	44.7µM*	6.8%	11.3%	11.0%	-3.7%
COc1ccc(NC2=C(c3ccc(OC)cc3)C(=O)c3ccccc32)cc1	-10.0%[59 µM]	17.0%	-18.0%	0.9%	-0.6%
Cc1ccc(C(=O)n2ncn(C)c2=S)cc1	5.62µM*	?	-93.0%	?	-3.6%
S=C(c1cn(CCOc2cccc3ccccc23)c2ccccc12)N1CCCC1	?	5.4%	?	17.7%	-6.3%
CSc1ccc(CN(C)C(=O)/C=C/c2cccs2)cc1	.	.	6.4%	.	.
Cc1ccc(S(=O)(=O)N(CC(=O)N2CCc3ccccc3C2)Cc2ccc(Cl)cc2)cc1	.	.	-13.0%	.	.
